The text below walks through data of publication PMC7862700, “An all-to-all approach to the identification of sequence-specific readers for epigenetic DNA modifications on cytosine”.

Assay in all cases: DAPPL (digital affinity profiling via proximity ligation, sequencing); 10 mM Tris-HCl pH 7.5, 50 mM NaCl, 1 mM DTT, 4% glycerol, room temperature, 30 min; GST-TFs on glutathione beads, 16-mer random dsDNA library, 0.1% formaldehyde crosslink after washing; high values mean tight binding
In one test the target is T1, FLI1 (Homo sapiens, UniProt Q01543 1-452).
T1 sequence: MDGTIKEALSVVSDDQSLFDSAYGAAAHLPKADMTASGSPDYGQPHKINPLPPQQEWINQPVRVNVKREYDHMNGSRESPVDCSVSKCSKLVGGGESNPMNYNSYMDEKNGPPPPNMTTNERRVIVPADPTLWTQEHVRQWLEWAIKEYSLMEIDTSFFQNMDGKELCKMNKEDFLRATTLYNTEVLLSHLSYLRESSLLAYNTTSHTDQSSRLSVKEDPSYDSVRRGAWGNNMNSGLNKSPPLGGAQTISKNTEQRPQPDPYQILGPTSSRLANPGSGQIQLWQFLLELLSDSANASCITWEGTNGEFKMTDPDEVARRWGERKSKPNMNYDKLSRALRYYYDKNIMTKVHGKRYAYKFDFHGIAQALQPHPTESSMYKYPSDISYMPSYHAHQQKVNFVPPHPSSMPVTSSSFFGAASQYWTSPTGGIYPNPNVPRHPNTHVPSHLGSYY
The settings on record: protein: recombinant; tags: N-terminal GST; dsDNA, one strand shown. The method, boiled down:
(§1)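 Yeast served to express human transcription factors as GST fusions, which were then captured on glutathione beads and labelled with DNA barcodes. Pooled with a tag-only sample, they were incubated with 200 nmole of a 16-mer random double-stranded DNA library for 30 min at room temperature in Tris/NaCl/DTT/glycerol buffer, washed, crosslinked with 0.1% formaldehyde, ligated by proximity, amplified by PCR and sequenced. Dividing each hexamer's read frequency for a factor by its frequency for the tag-only sample gives the binding signal.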

The next test concerns the target T2, ELK1 (Homo sapiens, UniProt P19419 1-428).
T2 sequence: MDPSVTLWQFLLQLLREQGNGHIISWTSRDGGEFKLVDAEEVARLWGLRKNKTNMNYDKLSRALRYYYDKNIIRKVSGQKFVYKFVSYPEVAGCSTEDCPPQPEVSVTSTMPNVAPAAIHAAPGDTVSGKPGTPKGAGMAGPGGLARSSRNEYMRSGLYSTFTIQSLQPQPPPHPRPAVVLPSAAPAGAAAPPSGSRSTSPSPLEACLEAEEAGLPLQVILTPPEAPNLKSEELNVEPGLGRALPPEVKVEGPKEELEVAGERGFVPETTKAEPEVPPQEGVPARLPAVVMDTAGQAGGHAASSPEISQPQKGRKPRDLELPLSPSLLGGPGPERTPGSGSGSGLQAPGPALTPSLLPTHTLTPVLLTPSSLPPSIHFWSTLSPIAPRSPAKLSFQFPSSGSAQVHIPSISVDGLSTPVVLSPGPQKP
The settings on record: protein: recombinant; tags: N-terminal GST; dsDNA, one strand shown. The procedure, abridged: as §1

Another test concerns the target T3, GABPA (Homo sapiens, UniProt Q06546 1-454).
T3 sequence: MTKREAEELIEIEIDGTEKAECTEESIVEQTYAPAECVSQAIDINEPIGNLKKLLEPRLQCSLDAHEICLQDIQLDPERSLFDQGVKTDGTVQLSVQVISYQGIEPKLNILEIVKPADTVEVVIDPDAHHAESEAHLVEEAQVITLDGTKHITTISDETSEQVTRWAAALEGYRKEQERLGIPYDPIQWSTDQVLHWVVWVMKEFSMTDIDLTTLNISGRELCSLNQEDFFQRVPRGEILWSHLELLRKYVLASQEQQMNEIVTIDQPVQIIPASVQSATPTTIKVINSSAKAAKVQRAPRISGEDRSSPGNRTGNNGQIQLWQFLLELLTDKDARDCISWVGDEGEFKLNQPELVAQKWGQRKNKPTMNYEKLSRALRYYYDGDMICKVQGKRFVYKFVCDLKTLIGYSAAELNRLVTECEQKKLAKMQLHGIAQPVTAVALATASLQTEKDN
The settings on record: protein: recombinant; tags: N-terminal GST; dsDNA, one strand shown. The procedure, abridged:
as §1

The next test addresses T4, ERG (Homo sapiens, UniProt P11308 1-479).
T4 sequence: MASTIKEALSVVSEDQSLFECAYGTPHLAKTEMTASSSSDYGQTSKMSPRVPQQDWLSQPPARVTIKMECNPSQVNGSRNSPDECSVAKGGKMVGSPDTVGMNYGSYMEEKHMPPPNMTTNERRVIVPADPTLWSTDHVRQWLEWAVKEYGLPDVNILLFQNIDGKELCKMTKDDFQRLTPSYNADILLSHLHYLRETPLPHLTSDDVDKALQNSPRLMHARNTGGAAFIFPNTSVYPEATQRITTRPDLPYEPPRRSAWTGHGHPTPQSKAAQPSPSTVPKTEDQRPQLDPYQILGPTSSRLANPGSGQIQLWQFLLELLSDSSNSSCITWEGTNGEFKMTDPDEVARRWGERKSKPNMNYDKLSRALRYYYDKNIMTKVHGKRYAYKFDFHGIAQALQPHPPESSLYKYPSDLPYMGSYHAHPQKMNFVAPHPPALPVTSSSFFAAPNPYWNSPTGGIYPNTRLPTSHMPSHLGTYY
As to conditions: protein: recombinant; tags: N-terminal GST; dsDNA, one strand shown. The method, boiled down:
as §1

A further test deals with ELF1 (Homo sapiens, UniProt P32519 1-619). As to conditions: protein: recombinant; tags: N-terminal GST; dsDNA, one strand shown. The procedure, abridged:
as §1

A further test addresses T5, EHF (Homo sapiens, UniProt Q9NZC4 1-300).
T5 sequence: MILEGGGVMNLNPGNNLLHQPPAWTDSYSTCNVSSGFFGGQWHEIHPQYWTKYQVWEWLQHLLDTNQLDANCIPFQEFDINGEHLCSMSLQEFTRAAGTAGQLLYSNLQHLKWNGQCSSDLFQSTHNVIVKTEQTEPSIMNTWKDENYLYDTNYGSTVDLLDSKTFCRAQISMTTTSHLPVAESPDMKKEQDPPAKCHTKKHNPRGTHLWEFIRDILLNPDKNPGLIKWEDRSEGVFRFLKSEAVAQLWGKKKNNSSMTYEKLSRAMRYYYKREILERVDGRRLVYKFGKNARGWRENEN
As to conditions: protein: recombinant; tags: N-terminal GST; dsDNA, one strand shown. The procedure, abridged:
as §1

Another test addresses SPI1 (Homo sapiens, UniProt P17947 1-270). The settings on record: protein: recombinant; tags: N-terminal GST; dsDNA, one strand shown. The procedure, abridged: as §1
A further test addresses SPIB (Homo sapiens, UniProt Q01892 1-262). As to conditions: protein: recombinant; tags: N-terminal GST; dsDNA, one strand shown. The procedure, abridged:
as §1

The target of the next test is T6, ELK3 (Homo sapiens, UniProt P41970 1-407).
T6 sequence: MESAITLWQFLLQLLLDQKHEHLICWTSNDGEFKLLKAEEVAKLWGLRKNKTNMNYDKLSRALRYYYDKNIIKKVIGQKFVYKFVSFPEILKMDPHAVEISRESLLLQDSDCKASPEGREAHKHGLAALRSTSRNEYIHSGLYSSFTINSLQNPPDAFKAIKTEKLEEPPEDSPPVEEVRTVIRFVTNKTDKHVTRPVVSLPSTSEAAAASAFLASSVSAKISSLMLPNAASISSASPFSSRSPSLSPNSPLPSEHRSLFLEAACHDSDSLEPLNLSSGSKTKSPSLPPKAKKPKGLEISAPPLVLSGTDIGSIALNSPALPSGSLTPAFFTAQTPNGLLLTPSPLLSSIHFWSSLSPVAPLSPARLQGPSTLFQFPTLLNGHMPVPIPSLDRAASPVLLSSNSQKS
As to conditions: protein: recombinant; tags: N-terminal GST; dsDNA, one strand shown. The method, boiled down: as §1

The target in a further test is T7, FEV (Homo sapiens, UniProt Q99581 1-238).
T7 sequence: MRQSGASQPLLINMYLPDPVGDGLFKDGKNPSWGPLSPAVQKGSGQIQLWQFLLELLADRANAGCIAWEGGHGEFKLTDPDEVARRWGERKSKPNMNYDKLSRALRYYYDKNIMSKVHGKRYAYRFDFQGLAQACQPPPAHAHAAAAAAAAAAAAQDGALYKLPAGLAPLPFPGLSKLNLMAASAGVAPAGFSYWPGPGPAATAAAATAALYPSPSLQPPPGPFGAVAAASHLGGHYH
As to conditions: protein: recombinant; tags: N-terminal GST; dsDNA, one strand shown. The method, boiled down: as §1

In another test the target is ETV5 (Homo sapiens, UniProt P41161 1-510). The settings on record: protein: recombinant; tags: N-terminal GST; dsDNA, one strand shown. The procedure, abridged: as §1
A further test concerns the target HSF1 (Homo sapiens, UniProt Q00613 1-529). The settings on record: protein: recombinant; tags: N-terminal GST; chain copies: 3; dsDNA, one strand shown. The method, boiled down:
as §1

The next test deals with T8, SPIC (Homo sapiens, UniProt Q8N5J4 1-248).
T8 sequence: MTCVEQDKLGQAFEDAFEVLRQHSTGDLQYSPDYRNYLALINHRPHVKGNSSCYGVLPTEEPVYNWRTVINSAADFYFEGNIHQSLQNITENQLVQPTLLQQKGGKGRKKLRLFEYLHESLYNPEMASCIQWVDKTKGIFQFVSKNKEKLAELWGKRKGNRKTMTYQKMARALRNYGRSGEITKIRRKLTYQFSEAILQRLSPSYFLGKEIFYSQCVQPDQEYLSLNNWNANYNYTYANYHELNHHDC
As to conditions: protein: recombinant; tags: N-terminal GST; dsDNA, one strand shown. The method, boiled down: as §1

The target in the next test is ELF4 (Homo sapiens, UniProt Q99607 1-663). The settings on record: protein: recombinant; tags: N-terminal GST; dsDNA, one strand shown. The procedure, abridged: as §1
A further test addresses T9, ELK4 (Homo sapiens, UniProt P28324-2 1-405).
T9 sequence: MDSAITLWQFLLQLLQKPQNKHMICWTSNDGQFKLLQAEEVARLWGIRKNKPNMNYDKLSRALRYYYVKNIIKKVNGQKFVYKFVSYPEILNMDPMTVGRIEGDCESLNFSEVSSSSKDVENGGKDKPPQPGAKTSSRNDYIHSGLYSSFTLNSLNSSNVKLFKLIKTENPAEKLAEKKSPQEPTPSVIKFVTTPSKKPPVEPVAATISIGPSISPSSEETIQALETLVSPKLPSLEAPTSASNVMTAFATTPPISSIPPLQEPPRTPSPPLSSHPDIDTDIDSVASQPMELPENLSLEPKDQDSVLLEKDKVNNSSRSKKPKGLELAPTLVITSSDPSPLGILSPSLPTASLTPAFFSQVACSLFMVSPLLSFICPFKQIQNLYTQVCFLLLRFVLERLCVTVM
As to conditions: protein: recombinant; tags: N-terminal GST; dsDNA, one strand shown. The procedure, abridged:
as §1

The target of another test is T10, ETV2 (Homo sapiens, UniProt O00321 1-342).
T10 sequence: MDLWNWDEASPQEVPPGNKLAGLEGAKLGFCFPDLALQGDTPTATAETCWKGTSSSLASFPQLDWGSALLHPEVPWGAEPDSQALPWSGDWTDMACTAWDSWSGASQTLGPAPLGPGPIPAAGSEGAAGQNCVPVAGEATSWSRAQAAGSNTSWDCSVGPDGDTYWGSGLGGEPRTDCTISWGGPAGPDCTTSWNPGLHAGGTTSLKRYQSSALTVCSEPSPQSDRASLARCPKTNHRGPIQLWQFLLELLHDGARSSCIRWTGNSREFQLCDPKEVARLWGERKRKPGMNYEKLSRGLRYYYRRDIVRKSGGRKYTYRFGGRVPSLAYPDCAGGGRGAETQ
The settings on record: protein: recombinant; tags: N-terminal GST; dsDNA, one strand shown. The method, boiled down:
as §1

Another test concerns the target T11, ELF3 (Homo sapiens, UniProt P78545 1-371).
T11 sequence: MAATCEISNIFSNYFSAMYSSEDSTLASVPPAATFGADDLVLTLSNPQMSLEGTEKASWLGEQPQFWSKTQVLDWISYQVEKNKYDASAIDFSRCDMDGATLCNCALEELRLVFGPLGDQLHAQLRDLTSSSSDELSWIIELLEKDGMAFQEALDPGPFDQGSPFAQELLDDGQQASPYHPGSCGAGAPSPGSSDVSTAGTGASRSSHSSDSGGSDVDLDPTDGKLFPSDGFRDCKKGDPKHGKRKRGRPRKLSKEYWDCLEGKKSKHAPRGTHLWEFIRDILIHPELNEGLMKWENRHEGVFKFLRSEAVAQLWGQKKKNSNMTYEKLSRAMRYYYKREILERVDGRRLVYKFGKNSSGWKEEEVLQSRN
The settings on record: protein: recombinant; tags: N-terminal GST; dsDNA, one strand shown. The procedure, abridged: as §1

Another test concerns the target CRX (Homo sapiens, UniProt O43186 1-299). As to conditions: protein: recombinant; tags: N-terminal GST; dsDNA, one strand shown. The procedure, abridged:
as §1

Another test concerns the target ETV1 (Homo sapiens, UniProt P50549 1-477). The settings on record: protein: recombinant; tags: N-terminal GST; dsDNA, one strand shown. The procedure, abridged:
as §1

CRX, sequence (O43186 whole entry): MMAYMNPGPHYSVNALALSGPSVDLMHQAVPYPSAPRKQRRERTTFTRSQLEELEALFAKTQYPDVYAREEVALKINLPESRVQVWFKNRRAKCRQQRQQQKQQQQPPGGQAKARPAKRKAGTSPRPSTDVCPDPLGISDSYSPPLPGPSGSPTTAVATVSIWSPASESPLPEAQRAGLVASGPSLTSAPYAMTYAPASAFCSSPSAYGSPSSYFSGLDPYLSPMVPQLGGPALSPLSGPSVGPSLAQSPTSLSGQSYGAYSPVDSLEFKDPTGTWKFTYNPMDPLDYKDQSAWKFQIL
HSF1, sequence (Q00613 whole entry): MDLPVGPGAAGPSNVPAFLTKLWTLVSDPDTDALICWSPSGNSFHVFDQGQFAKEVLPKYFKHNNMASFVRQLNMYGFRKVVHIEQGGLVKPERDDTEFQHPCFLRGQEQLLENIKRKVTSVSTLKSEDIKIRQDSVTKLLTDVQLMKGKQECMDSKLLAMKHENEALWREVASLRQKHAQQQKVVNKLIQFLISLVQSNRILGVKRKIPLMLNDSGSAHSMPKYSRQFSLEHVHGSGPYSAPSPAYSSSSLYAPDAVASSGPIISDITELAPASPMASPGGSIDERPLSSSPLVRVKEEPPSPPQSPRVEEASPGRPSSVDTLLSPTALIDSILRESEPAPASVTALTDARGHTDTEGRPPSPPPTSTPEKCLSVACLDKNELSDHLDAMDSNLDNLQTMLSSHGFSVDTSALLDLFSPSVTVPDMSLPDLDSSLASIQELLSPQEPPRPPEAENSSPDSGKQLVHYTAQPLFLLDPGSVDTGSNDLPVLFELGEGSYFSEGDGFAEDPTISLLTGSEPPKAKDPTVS
ETV5, sequence (P41161 whole entry): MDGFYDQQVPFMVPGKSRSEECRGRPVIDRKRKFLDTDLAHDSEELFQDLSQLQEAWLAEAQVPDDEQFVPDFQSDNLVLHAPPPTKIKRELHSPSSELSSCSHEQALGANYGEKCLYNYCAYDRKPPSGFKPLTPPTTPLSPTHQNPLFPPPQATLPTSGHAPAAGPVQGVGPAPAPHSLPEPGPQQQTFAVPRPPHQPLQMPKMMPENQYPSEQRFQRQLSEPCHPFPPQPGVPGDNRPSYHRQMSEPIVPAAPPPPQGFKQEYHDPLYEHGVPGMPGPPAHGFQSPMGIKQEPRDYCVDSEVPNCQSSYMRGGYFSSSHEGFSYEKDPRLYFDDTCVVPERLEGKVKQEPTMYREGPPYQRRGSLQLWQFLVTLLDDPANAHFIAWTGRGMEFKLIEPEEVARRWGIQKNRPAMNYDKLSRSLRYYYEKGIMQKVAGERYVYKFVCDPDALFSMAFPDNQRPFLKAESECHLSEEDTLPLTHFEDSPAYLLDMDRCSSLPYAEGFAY
ELF4, sequence (Q99607 whole entry): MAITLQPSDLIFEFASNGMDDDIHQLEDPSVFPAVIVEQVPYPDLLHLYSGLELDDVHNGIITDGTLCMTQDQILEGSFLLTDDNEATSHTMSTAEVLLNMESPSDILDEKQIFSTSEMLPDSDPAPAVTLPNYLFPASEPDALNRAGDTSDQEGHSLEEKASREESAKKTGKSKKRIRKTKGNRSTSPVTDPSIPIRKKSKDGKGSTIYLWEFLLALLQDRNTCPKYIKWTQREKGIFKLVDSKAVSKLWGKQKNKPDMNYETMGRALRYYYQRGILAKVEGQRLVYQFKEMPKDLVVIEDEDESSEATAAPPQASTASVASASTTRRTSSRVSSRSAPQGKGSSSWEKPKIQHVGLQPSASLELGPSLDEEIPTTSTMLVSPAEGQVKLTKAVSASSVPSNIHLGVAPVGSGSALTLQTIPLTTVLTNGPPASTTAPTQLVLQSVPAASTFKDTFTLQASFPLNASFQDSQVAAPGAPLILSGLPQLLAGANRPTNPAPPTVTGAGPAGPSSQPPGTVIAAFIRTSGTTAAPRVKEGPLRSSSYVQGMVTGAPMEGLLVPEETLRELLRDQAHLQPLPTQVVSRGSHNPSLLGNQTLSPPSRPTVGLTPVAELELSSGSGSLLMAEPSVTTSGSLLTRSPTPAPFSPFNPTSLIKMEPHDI
ETV1, sequence (P50549 whole entry): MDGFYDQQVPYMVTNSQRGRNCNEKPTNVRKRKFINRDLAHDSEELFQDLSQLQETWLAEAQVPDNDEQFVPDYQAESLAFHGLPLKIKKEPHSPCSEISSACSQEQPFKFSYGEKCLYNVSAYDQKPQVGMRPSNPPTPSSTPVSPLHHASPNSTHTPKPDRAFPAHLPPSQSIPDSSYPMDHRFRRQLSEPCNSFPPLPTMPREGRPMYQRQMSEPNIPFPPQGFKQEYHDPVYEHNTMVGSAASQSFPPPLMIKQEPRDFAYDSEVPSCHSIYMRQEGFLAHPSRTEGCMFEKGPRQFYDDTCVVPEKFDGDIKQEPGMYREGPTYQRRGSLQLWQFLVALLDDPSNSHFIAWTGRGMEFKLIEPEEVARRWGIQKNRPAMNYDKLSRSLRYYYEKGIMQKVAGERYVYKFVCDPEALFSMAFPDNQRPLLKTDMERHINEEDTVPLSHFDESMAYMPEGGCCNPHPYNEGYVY
ELF1, sequence (P32519 whole entry): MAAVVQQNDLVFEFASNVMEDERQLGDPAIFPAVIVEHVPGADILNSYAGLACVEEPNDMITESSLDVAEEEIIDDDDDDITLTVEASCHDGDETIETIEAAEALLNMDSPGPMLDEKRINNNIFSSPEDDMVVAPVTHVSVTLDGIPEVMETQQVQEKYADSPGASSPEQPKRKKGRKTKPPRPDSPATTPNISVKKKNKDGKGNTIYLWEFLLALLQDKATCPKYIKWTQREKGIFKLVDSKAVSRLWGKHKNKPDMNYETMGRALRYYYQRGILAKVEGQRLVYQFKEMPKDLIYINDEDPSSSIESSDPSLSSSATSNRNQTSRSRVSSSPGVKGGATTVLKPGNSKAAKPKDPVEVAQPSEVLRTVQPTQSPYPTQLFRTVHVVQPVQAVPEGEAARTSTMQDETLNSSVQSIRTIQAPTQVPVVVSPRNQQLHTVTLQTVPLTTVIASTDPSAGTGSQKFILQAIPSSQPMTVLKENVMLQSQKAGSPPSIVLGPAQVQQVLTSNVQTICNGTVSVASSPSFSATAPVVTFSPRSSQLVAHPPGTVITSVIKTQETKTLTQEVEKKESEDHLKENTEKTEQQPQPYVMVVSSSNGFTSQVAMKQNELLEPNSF
SPIB, sequence (Q01892 whole entry): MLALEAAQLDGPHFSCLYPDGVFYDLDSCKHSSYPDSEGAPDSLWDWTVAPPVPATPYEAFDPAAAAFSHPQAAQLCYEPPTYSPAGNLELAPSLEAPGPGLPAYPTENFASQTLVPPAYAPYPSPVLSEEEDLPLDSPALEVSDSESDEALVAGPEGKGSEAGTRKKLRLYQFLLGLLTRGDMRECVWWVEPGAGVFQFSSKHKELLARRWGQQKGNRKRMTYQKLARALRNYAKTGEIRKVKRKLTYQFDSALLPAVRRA

TAATGA: the binding signal with FLI1 is 1.09 fold enrichment (6-mer frequency, TF over GST control); in the test with ELK1, 1.21 fold enrichment (6-mer frequency, TF over GST control); in the test with GABPA, 1.26 fold enrichment (6-mer frequency, TF over GST control); in the test with ERG it was 1.02 fold enrichment (6-mer frequency, TF over GST control); with ELF1, 1.1 fold enrichment (6-mer frequency, TF over GST control); with EHF, 1.2 fold enrichment (6-mer frequency, TF over GST control). The binding signal was 1.22 fold enrichment (6-mer frequency, TF over GST control) with SPI1; 1.16 fold enrichment (6-mer frequency, TF over GST control) with SPIB; 1.21 fold enrichment (6-mer frequency, TF over GST control) with ELK3; 1.12 fold enrichment (6-mer frequency, TF over GST control) with FEV; 1.12 fold enrichment (6-mer frequency, TF over GST control) with ETV5; 1.37 fold enrichment (6-mer frequency, TF over GST control) with HSF1. Further, the binding signal in the test with SPIC is 1.11 fold enrichment (6-mer frequency, TF over GST control); with ELF4, 1.17 fold enrichment (6-mer frequency, TF over GST control); in the test with ELK4, 1.12 fold enrichment (6-mer frequency, TF over GST control); with ETV2, 1.13 fold enrichment (6-mer frequency, TF over GST control); with ELF3 it was 1.12 fold enrichment (6-mer frequency, TF over GST control); with CRX it was 1.7 fold enrichment (6-mer frequency, TF over GST control). In the test with ETV1, the binding signal was 1.19 fold enrichment (6-mer frequency, TF over GST control).
